Screens as filed in PubChem.
An excerpt weighted towards active compounds, which were near 4% of everything screened.
Wnt bcat act = Wnt/beta-catenin pathway activation | 1.2% of 300,000 active | activation, % at 9.35 µM | AID 743398 | Wnt/beta-catenin reporter cell assay, activator, plate reader; in the data active = activation above about 30%, passing the limit was not always enough; inconclusive = no clear call, values can overlap the other calls
Statin myotox sup = suppression of simvastatin myotoxicity; C2C12 myotubes + simvastatin, ATP luminescence, 48 h; scaled: DMSO 0, geranylgeraniol control 100; rescue of ATP level, % at 7.49 µM; 0.78% of 330,000 active; AID 602340;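 active = mean ATP rescue above about 67%, or every replicate alone reaching that limit, limit read from the data, passing the limit was not always enough; inconclusive = no clear call, values can overlap the other calls; inactive = mean under the limit and some replicate under it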;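 note: myotubes were challenged with 10 µM simvastatin during compound exposure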
esBAF inh = blocks esBAF chromatin remodeling in mouse ES cells; 2% of 350,000 active; Bmi1-luciferase knock-in reporter, 24 h; 100% = twice the neutral-well signal; reporter increase, % at 12.5 µM; AID 602393; in the data active = activation above about 40%; inconclusive = no clear call, values can overlap the other calls;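 note: a rise in the Bmi1 reporter signal indicates esBAF inhibition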
MITF TRPM1 inh = reduces MITF-dependent TRPM1 promoter luciferase signal; SK-MEL-5 TRPM1 promoter luciferase, 24 h; inhibition, % at 12.5 µM; 0.83% of 330,000 active;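 active = mean inhibition across replicates of 60% or more, whatever share of single replicates reaches that level; inconclusive = some that reach 60%, reason not given; inactive = mean inhibition across replicates below 60%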
MITF TRPM1 HTS = MITF TRPM1 promoter activation in melanoma cells. 0.75% of 300,000 active. SK-MEL-5 TRPM1-promoter luciferase, 24 h; % of positive control, neutral wells = 0. activation, % at 12.5 µM;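 active = mean activation of at least 80% with every replicate also reaching 80%; inconclusive = mean reaches 80% but some replicate falls short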
LMP1 NFkB inh = inhibitors of Epstein-Barr LMP1-induced NF-kappaB reporter; LMP1-induced NF-kappaB luciferase reporter cells, luminescence; AID 504558; 0.69% of 350,000 active; inhibition, % at 12.5 µM; in the data active = inhibition above about 41%; inconclusive = no clear call, values can overlap the other calls
Hits are given with their value; i = inactive; ? = inconclusive; nt = not tested or not shown.

SMILES	Wnt bcat act	Statin myotox sup	esBAF inh	MITF TRPM1 inh	MITF TRPM1 HTS	LMP1 NFkB inh
Nc1cc(OCC(F)(F)F)cc([N+](=O)[O-])c1	nt	nt	nt	i	i	i
O=C(N/N=C/c1ccccc1)c1c(O)c2ccccc2[nH]c1=O	i	nt	nt	i	i	i
CCCc1nc(SCC(=O)NCc2ccco2)c2c(=O)n(C)c(=O)n(C)c2n1	i	i	i	i	i	66
Cc1ccnc(NC(=O)C2CC(=O)N(c3ccc4c(c3)OCCO4)C2)c1 (stereo not given)	46	i	i	i	99	i
CCCNC(=O)Nc1ccc2c(c1)C(=O)N(C)[C@@H]1CC[C@H](CC(=O)NCc3ccccc3)O[C@H]1CO2	nt	i	i	nt	nt	nt
Cc1nc2ccccn2c1-c1csc(NCc2ccco2)n1	i	94	i	i	i	i
O=c1[nH]cnc2scc(-c3ccsc3)c12	nt	117	i	i	i	i
O=C(COc1ccccc1)Nc1ccc([N+](=O)[O-])cc1	nt	nt	nt	i	i	i
C[C@@H]1CN([C@@H](C)CO)C(=O)CCCn2nncc2CO[C@@H]1CN(C)C(=O)OCc1ccccc1	i	i	i	nt	nt	i
COc1ccc(-c2noc(CN(C)C(=O)c3ccoc3C)n2)cc1	i	i	i	i	i	i
CC(C)Cc1cc(C(=O)Nc2cc(Cl)ccc2Cl)no1	i	i	i	i	i	i
Cc1sc2nc(SCC(=O)OC(C)C)n(C)c(=O)c2c1C	i	i	i	i	nt	47
O=C(CSc1nccn(-c2ccc3c(c2)OCCO3)c1=O)Nc1ccccc1	i	i	49	i	i	i
O=C(Nc1cnn(C23CC4CC(CC(C4)C2)C3)c1)c1cnn2c(C(F)(F)F)cc(-c3ccco3)nc12	i	i	i	75	i	i
COc1ccc(CNC(=O)CC23CC4CC(CC(C4)C2)C3)cc1OC	i	i	i	i	i	i
Cc1ccc2nc(-c3ccc4c(c3)NC(=O)CO4)cn2c1	i	nt	nt	i	i	i
O=C(O)c1ccc(N2C(=O)C3ON(c4ccccc4)C(c4ccccc4F)C3C2=O)cc1 (stereo not given)	i	i	i	i	nt	i
Cc1cccc(Oc2sc(C(=O)c3ccccc3)c(N)c2C#N)c1C	nt	nt	nt	i	i	i
COc1ccc(NC(=O)Nc2ccc3c(c2)C(=O)N(C)C[C@H](OC)[C@H](C)CN[C@@H](C)CO3)cc1	nt	i	i	nt	nt	nt
Cc1ccccc1C(=O)Oc1ccc2ccc(O)cc2c1	i	i	62	i	nt	i
CN(Cc1ccccc1)S(=O)(=O)c1ccc(OCC(=O)NCc2ccccn2)cc1	i	i	i	i	i	i
CCOCCCNC(=S)N(CCN(CC)CC)Cc1cc2cc3c(cc2[nH]c1=O)OCCO3	i	i	i	i	i	i
Cc1nnc(NC(=O)c2ccc3ccccc3c2)s1	40	nt	nt	i	92	i
Nc1ccc2c(c1)Cc1c(F)cccc1-2	nt	i	57.2	i	i	i
O=c1c2ccccc2nc(/C=C/c2c[nH]c3ccccc23)n1CCO	i	nt	nt	i	i	i
SMILES	Wnt bcat act	Statin myotox sup	esBAF inh	MITF TRPM1 inh	MITF TRPM1 HTS	LMP1 NFkB inh
O=C(NCc1ccccn1)c1cc(-c2ccc(-c3ccccc3)cc2)nc2ccccc12	i	i	45.3	i	i	i
O=C(Nc1cc(Cl)cc(Cl)c1)c1cnn2cccnc12	i	nt	nt	i	i	i
C=CCn1c(SCC(=O)Nc2ccccc2OC)nc2c([nH]c3ccccc32)c1=O	i	nt	nt	i	i	i
COc1ccc(NC(C)=O)cc1NC(=O)c1ccc(C#N)cc1	i	i	i	i	i	i
O=C(CCC(=O)CCN1CCCCC1)CCN1CCCCC1	i	i	i	i	i	i
O=C(CC(=O)Nc1cccc(F)c1)Nc1cccc(F)c1	i	i	i	i	nt	i
CCCCOC(=O)c1ccccc1N1C(=O)C2C3CCC(C3)C2C1=O (stereo not given)	i	82.5	i	i	i	i
Cc1ccc(S(=O)(=O)N2CCN(C(=O)COC(=O)COc3ccc(Cl)c(C)c3)CC2)c(C)c1	i	i	i	i	i	i
Cc1ccc(SC2=C(Sc3ccc(C)cc3)C(=O)c3ccccc3C2=O)cc1	i	i	42	i	i	i
COc1ccc(NC(=S)Nc2cc(C)ccn2)c(OC)c1	nt	i	68	i	i	i
CCOc1ccccc1/C=C(\C#N)C(=O)NC1CC1	i	nt	nt	nt	nt	nt
Cc1nc2c(C)cccn2c1C(=O)N/N=C/c1ccccc1[N+](=O)[O-]	i	nt	nt	i	i	i
CC1(C)CC(=O)c2c(O)cc(OCc3ccc(Br)cc3)cc2O1	i	i	67	i	87	i
COc1ccc(N/C=C/C(=O)c2ccc(Cl)cc2)cc1	nt	nt	nt	i	106.3	i
Cc1cc(Sc2ncnc(N)c2[N+](=O)[O-])ncn1	nt	nt	nt	78	i	i
O=C(C#Cc1ccccc1)Nc1ccc(F)cc1	i	i	49.3	i	nt	i
CCn1c(=N)n(CC(=O)c2ccc(Br)s2)c2ccccc21	i	i	59	i	i	i
Nn1c(SCC(=O)N2CCN(S(=O)(=O)c3ccccc3)CC2)nnc1-c1cccs1	nt	126	i	i	i	i
COc1cc2sc3cc(NCc4ccc(C)o4)ccc3c(=O)c2cc1OC	?	nt	nt	i	108.8	i
CC(=O)Nc1cccc(-c2cnc(N)c(C(=O)c3cccnc3)n2)c1	nt	i	i	i	i	49
CCOc1ccccc1-n1c(CN2CCN(C(=O)c3ccco3)CC2)nc2ccccc2c1=O	nt	nt	nt	80.3	i	i
Clc1cccc(-c2ccc(-c3nc4ccccn4c3NCc3ccccc3)cc2)c1	31.2	i	49.7	i	i	i
Oc1c(CN2CCN(c3ccccn3)CC2)cc(Cl)c2cccnc12	nt	nt	nt	84.3	i	i
CC(C)NC(=O)N(C)C[C@H]1Oc2c(NC(=O)C3CCCCC3)cccc2C(=O)N([C@H](C)CO)C[C@H]1C	nt	i	i	nt	nt	nt
Cn1cc([N+](=O)[O-])c(C(=O)Nc2ccc(C3CCCCC3)cc2)n1	46	nt	nt	i	i	i
Cc1ccc(NC(=O)C2COc3ccccc3O2)nc1 (stereo not given)	i	i	i	i	i	i
C[C@@H]1COc2cccc(N3CCSCC3)c2S(=O)(=O)N1	i	nt	nt	nt	nt	nt
Cc1cc(C(=O)Nc2nc3ccc(Cl)cc3s2)nn1C	60.2	nt	nt	nt	nt	nt
O=C(O)c1cccc(N/N=C/c2sc(N3CCOCC3)nc2-c2ccccc2)c1	nt	i	48.4	i	i	i
CC(=NNc1ccc([N+](=O)[O-])cn1)c1ccc(N)cc1	i	i	97.3	i	i	i
